Measurements: PubChem BioAssay (NCI)
This is part of a sample that, as a whole, favours compounds with a hit. Of some 83,000 tested, about 20% had one in any assay.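 Note: values are percent growth. 100 is the growth of untreated cells, values between 100 and 0 indicate rising inhibition; between -100 and 0 indicates cell death.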 The source made the active and inactive calls. Rule for the calls: active = growth percent below 10; inactive = the rest.

Key:
Assay in all cases: NCI-60 one-dose screen, 48 h (100 = growth as untreated, 0 = no growth, -100 = all killed)
[1] = test system: NCI-H23 lung; settings: 10 µM unless noted
[2] = test system: NCI-H226 lung; settings: 10 µM unless noted
[3] = test system: NCI-H322M lung; settings: 10 µM unless noted
[4] = test system: HOP-62 NSCLC; settings: 10 µM unless noted
[5] = test system: NCI-H460 lung; settings: 10 µM unless noted
[6] = test system: HOP-92 NSCLC; settings: 10 µM unless noted
[7] = test system: NCI-H522 lung; settings: 10 µM unless noted
[8] = test system: 786-0 renal; settings: 10 µM unless noted
[9] = test system: COLO 205 colon; settings: 10 µM unless noted
[10] = test system: DU-145 prostate; settings: 10 µM unless noted
[11] = test system: MALME-3M melanoma; settings: 10 µM unless noted
[12] = test system: MDA-MB-231 breast; settings: 10 µM unless noted
[13] = test system: RXF 393 renal; settings: 10 µM unless noted
[14] = test system: SF-268 CNS; settings: 10 µM unless noted
[15] = test system: SF-295 CNS; settings: 10 µM unless noted
[16] = test system: SF-539 CNS; settings: 10 µM unless noted
[17] = test system: UACC-257 melanoma; settings: 10 µM
[18] = test system: M14 melanoma; settings: 10 µM unless noted
[19] = test system: K-562 leukemia; settings: 10 µM unless noted
[20] = test system: A549/ATCC NSCLC; settings: 10 µM unless noted

Measured: growth

CC1OC(O[C@@H]2[C@H](O)C(CO)OC(O[C@H]3COC(O[C@H]4CC[C@]5(C)[C@H]6CC[C@]78OC[C@@]9(CC[C@](C)(C=O)C[C@H]97)C(=O)C[C@@]8(C)[C@]6(C)CC[C@H]5C4(C)C)[C@@H](O)[C@@H]3O)[C@H]2OC2OC[C@@H](O)[C@@H](O)[C@@H]2O)[C@@H](O)[C@@H](O)[C@H]1O (some centres not stated)
inactive: [1] 94.8% | [2] 82.7% | [3] 93.3% | [4] 75.2% | [5] 98.5% | [6] 79.5% | [7] 87.1% | [8] 95.5% | [9] 92.6% | [10] 108% | [11] 98.2% | [12] 79.7% | [13] 87.4% | [14] 95.9% | [15] 89.9% | [16] 99.8% | [17] 95.3% | [18] 96.9%

O=C(NCCCNc1cc(-c2cn(-c3ccccc3)nc2-c2cccc(O)c2)ccn1)Nc1ccc(F)cc1
inactive: [1] 26.3% | [2] 32.6% | [3] 35.3% | [4] 24% | [5] 21.4% | [10] 31.4% | [14] 18%
active: [6] -11.5% | [7] 1.7% | [8] -39.4% | [9] -39.4% | [19] 5.52% | [11] -27.3% | [12] 0.136% | [13] -34.9% | [15] -44.3% | [16] 6.41% | [17] -51.9%

O=C(Nc1cccc(-c2nc(-c3ccc(NC(=O)c4cccs4)cc3Cl)no2)c1)Nc1ccc(NC(=O)C2CC2)c(C(F)(F)F)c1
active: [1] -49.8% | [2] -46.4% | [3] -5.29% | [4] -44% | [5] -56.9% | [6] -40% | [7] -34.5% | [8] -30.7% | [9] -51.7% | [10] -13.4% | [19] -11.1% | [11] -80.6% | [12] -58.2% | [13] -83.7% | [14] -33.8% | [15] -63.1% | [16] -85.4% | [17] -32.2% | [18] -41.1%

O=C(/C=C1\C=CN(CCCCF)c2ccccc21)n1ccc2ccccc21
inactive: [1] 98.5% | [2] 91.9% | [3] 93.3% | [4] 93% | [5] 113% | [6] 90.9% | [7] 94.7% | [8] 107% | [9] 96.6% | [10] 127% | [19] 104% | [11] 100% | [12] 94.9% | [13] 126% | [14] 121% | [15] 106% | [16] 98.8% | [17] 110% | [18] 101%

C/C(=N\NC(=S)Nc1ccc(Br)cc1)c1cc2ccccc2oc1=O
active: [2] -17.8% | [5] 3.8% | [7] -14.4% | [8] 5.25% | [19] 9.69% | [13] -24.2% | [18] -28.8%
inactive: [1] 34.1% | [3] 37.4% | [4] 30.5% | [6] 29.1% | [9] 71.1% | [10] 29.4% | [11] 24% | [12] 23.2% | [14] 14.5% | [15] 32.1% | [16] 20.9% | [17] 10.1%

COC[C@]12CC[C@@H](C)[C@H](C)[C@H]1C1=CC[C@@H]3[C@@]4(C)CCCNC(C)(C)[C@@H]4CC[C@@]3(C)[C@]1(C)CC2
inactive: [1] 52.1% | [2] 58% | [3] 64.6% | [4] 40% | [6] 48.3% | [8] 21.1% | [10] 12.8% | [12] 51.2% | [13] 56.2% | [14] 70.2% | [16] 26.3% | [17] 20.3%
active: [5] -42.3% | [7] -31.9% | [9] -52.4% | [19] 0.992% | [11] -36.7% | [15] -74.2% | [18] -48.3%

CCOC(=O)c1nn(-c2ccc(C)cc2)c(=O)c2c(N)c(C#N)c(-c3ccc(OC)cc3)cc12
inactive: [1] 101% | [2] 94.4% | [3] 97.4% | [4] 81.3% | [5] 101% | [6] 91.9% | [7] 86.7% | [8] 108% | [9] 110% | [10] 109% | [19] 118% | [11] 93.8% | [12] 84.8% | [13] 104% | [14] 95.5% | [15] 103% | [16] 102% | [17] 107% | [18] 102%

CC(C)C(=O)Nc1ccc(-c2nc(-c3cccc(O)c3)c(-c3ccnc(Br)c3)[nH]2)cc1
active: [19] 7.32% | [13] -31.5% | [15] -40.5%
inactive: [1] 63.4% | [2] 65.4% | [3] 65.8% | [4] 42.6% | [5] 46.5% | [6] 39.5% | [7] 48.4% | [8] 12.9% | [9] 59.3% | [10] 69.3% | [11] 40.8% | [12] 58.5% | [14] 54.8% | [16] 34.5% | [17] 52.7% | [18] 49.4%

Cn1nc(Nc2ccccc2)c(C(=O)NN)c1N
inactive: [1] 100% | [2] 92.5% | [3] 97% | [4] 99.8% | [5] 107% | [6] 111% | [7] 96.9% | [8] 109% | [9] 104% | [10] 106% | [19] 108% | [11] 90.9% | [12] 93% | [13] 109% | [14] 103% | [15] 103% | [16] 96% | [17] 102% | [18] 101%

COc1ccc2c(c1)oc1c3[nH]c4ccccc4c3c3c(c21)C(=O)N(O)C3=O
active: [5] 5.34%
inactive: [1] 31.6% | [2] 79.9% | [3] 65.5% | [4] 13.2% | [6] 98.7% | [7] 43% | [8] 31.1% | [9] 69.5% | [10] 38.2% | [19] 31.2% | [11] 64.4% | [12] 82.9% | [13] 31.9% | [14] 33.5% | [15] 29.7% | [16] 28.9% | [17] 78.8% | [18] 29.9%

O=C1c2c(c3c4ccc(Br)cc4oc3c3[nH]c4ccccc4c23)C(=O)N1CCO
inactive: [1] 46.3% | [2] 33.3% | [3] 68.1% | [4] 12.2% | [6] 62.3% | [7] 43.8% | [8] 30.9% | [9] 52.4% | [10] 35% | [11] 65.4% | [12] 65.1% | [13] 57.1% | [14] 49.2% | [15] 20.8% | [16] 17.1% | [18] 29.8%
active: [5] 3.9%

COc1ccc([C@@H]2[C@@H](O)C(=O)N2c2cc(OC)c(OC)c(OC)c2)cc1
inactive: [1] 25.6% | [3] 43.1% | [4] 22.7% | [20] 23.3% | [8] 19.2% | [10] 12.7% | [11] 49.9% | [12] 30.4% | [13] 24% | [14] 46.9% | [15] 19.8% | [18] 12.5%
active: [2] -7.75% | [5] 3.07% | [6] -1.78% | [7] -21.2% | [9] -78.7% | [16] -7.72%

Cn1cc(-c2nn3c(=O)cc(-c4ccccc4)nc3s2)c2cc(F)ccc21
active: [6] -3.43% | [7] -37.4%
inactive: [1] 59.7% | [2] 46.4% | [3] 65.6% | [4] 45% | [5] 15.5% | [8] 82.5% | [9] 44.8% | [10] 66.6% | [11] 22.7% | [12] 58.3% | [13] 45.9% | [14] 78.4% | [15] 34.7% | [16] 49.9% | [18] 46.6%

Clc1ccc(-c2csc(N/N=C/c3nc4ccccc4n3C3CC3)n2)cc1
inactive: [1] 98.5% | [2] 91.5% | [3] 98.5% | [4] 106% | [5] 105% | [6] 105% | [7] 93% | [8] 109% | [9] 104% | [10] 113% | [19] 107% | [11] 96.3% | [12] 96.7% | [13] 107% | [14] 94.7% | [15] 96.5% | [16] 99.4% | [17] 91% | [18] 91.9%

CCNCc1c(-c2cccc(OC(F)(F)F)c2)[nH]c2ccc(N3CCCC3)cc2c1=O
inactive: [1] 24.9% | [2] 37.1% | [3] 30.3% | [4] 29.2% | [6] 43.4% | [7] 32.5% | [8] 28.2% | [9] 17.9% | [10] 15% | [11] 39.5% | [12] 20% | [14] 45.1% | [17] 62.2%
active: [5] 8.9% | [19] 6.77% | [13] -9.04% | [15] 3.08% | [16] 2.73% | [18] -0.303%

CN1CCN(c2ccc(C(=O)/C=C/c3ccc(Cl)c(C(F)(F)F)c3)cc2)CC1
inactive: [1] 81.5% | [2] 86% | [3] 78.8% | [4] 88.9% | [5] 88% | [6] 41.8% | [7] 76.4% | [8] 79.9% | [9] 60.6% | [10] 77.9% | [11] 88.4% | [12] 83.3% | [13] 63.4% | [14] 87% | [15] 103% | [16] 49.4% | [17] 75.2% | [18] 87.2%
active: [19] 7.64%
